# Shown are actives, neighbours in structure and some others; about 12% of the full set was active somewhere.
# JMJD2A Tudor inh – qHTS Assay for Inhibitors of JMJD2A-Tudor Domain; AlphaScreen JMJD2A-Tudor / H3K4me3 peptide binding; Potency, µM (doses to about 114 µM), inactives show at the highest dose activity change, negative = inhibition, most hits filed as inhibitors; actives 4.4% (n = 390,000); Lysine-specific demethylase 4A (Homo sapiens), O75164; further: on the % scale 0 is the no-effect control and ±100 the full control effect; nearly all actives have a fitted effect of over 50% in size
# Sfp inh – qHTS Assay for Inhibitors of Bacillus subtilis Sfp phosphopantetheinyl transferase (PPTase). Potency, µM, for the others: largest response in the series, negative = inhibition, usual class: inhibitors. AID 1490, 2009. Biochemical Sfp PPTase activity, qHTS. actives 3.5% (n = 310,000);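 further: the enzyme is Sfp with the accession as filed and its product quenches rhodamine fluorescence; 0% = enzyme reaction without inhibitor and -100% = no enzyme wells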
#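 Reaction rates are the 30-min fluorescence difference (ex 525, em 598 nm) in wells containing 15 nM Sfp, 5 uM rhodamine-CoA and 12.5 uM BHQ-2-YbbR at pH 7.6 with 10 mM MgCl2.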
# L3MBTL1 block – qHTS Assay for the Inhibitors of L3MBTL1 | actives 0.66% (n = 230,000) | AlphaScreen L3MBTL1–H3K9me1 peptide binding | Potency, µM (series often up to 57.1 µM), without a hit: at the top dose activity, negative = inhibition, hits mostly inhibitors | Lethal(3)malignant brain tumor-like protein 1 (Homo sapiens), Q9Y468; further: on the % scale 0 is the no-effect control and ±100 the full control effect; nearly all actives have a fitted effect of over 60% in size
#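 Read-out is AlphaScreen signal from streptavidin donor and nickel chelate acceptor beads (10 ug/mL final each) bridging L3MBTL1 (50 nM) and biotinylated K9-monomethylated H3(1-15) peptide (75 nM), after 30 min compound exposure at room temperature.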
# HP1b chromo inh – HTS for Inhibitors of HP1-beta Chromodomain Interactions with Methylated Histone Tails; Chromobox protein homolog 1 (Homo sapiens), P83916; AlphaScreen HP1-beta / biotin-H3K9me3 peptide binding; Potency, µM (top dose mostly 114 µM), for inactives: top-dose activity change, negative = inhibition, most hits filed as inhibitors; actives 0.56% (n = 390,000); AID 540317, 2011; further: nearly all actives have a fitted effect of over 70% in size
# Target sequence (P83916 whole entry, looked up): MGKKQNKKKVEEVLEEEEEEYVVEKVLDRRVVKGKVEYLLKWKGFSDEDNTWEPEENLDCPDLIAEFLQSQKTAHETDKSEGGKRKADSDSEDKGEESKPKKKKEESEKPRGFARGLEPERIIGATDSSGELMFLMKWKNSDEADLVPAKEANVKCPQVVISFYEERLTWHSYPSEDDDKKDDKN
#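 HP1-beta protein (50 nM final) preincubated 30 min at room temperature with biotinylated H3(1-18)K9me3 peptide (50 nM) in PBS pH 7.4, 0.01% Tween-20, then compound added for 30 min. AlphaScreen streptavidin donor/nickel chelate acceptor beads (10 ug/mL final), 30 min dark, luminescence read.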
# G9a inh – qHTS Assay for Inhibitors of Histone Lysine Methyltransferase G9a; G9a H3K9 monomethylation, AlphaScreen, 2 h; Histone-lysine N-methyltransferase EHMT2 (Homo sapiens), Q96KQ7; Potency, µM (titrated, usually from 102 µM), without a hit: at the highest dose activity, negative = inhibition, usual class: inhibitors; actives 8.8% (n = 350,000); AID 504332, 2011; further: on the % scale 0 is the no-effect control and ±100 the full control effect; nearly all actives have a fitted effect of over 75% in size
# Target sequence (Q96KQ7 913-1193 limits assumed): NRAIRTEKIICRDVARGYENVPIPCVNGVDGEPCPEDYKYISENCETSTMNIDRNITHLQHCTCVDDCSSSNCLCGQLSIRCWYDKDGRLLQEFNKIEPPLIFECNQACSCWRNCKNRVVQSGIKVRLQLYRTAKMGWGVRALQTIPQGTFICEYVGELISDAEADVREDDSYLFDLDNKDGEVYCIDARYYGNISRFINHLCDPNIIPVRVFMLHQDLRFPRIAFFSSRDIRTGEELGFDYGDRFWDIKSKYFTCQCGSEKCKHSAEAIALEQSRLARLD
#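 Using a bead-based AlphaScreen, monomethylated H3K9 product from 2 h room-temperature reactions (G9a 20 nM, peptide 500 nM, SAM 20 uM) was detected with 0.5 ug/mL rabbit anti-H3K9me1 antibody.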
# BAZ2B inh – qHTS Assay for Inhibitors of BAZ2B. AID 504333, 2011. Bromodomain adjacent to zinc finger domain protein 2B (Homo sapiens), Q9UIF8. Potency, µM (titrated, usually from 114 µM), for inactives: at the top dose activity change, negative = inhibition, actives largely listed as inhibitors. AlphaScreen BAZ2B-H3K14Ac peptide displacement. actives 4.4% (n = 360,000); further: on the % scale 0 is the no-effect control and ±100 the full control effect; nearly all actives have a fitted effect of over 60% in size
#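 Compounds, titrated to a top concentration of 110 uM, were incubated 30 min at room temperature with preformed BAZ2B/acetyl-K14 H3 peptide complex (50 nM each). Proximity signal was measured by AlphaScreen after 20 min with beads.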
# * = called active by the depositor; u = inconclusive; x = no result shown; [ ] = another dose, or the depositor's remark. The call rests on the fitted dose curve; in most records, active means well fitted curve in the direction sought with a large enough effect; inconclusive means small, poorly fitted or top-dose-only effect, or another doubt; inactive means no such curve, though single readings can be large; an effect the other way counts as inactive or inconclusive. Potency means the concentration at half of the fitted maximal effect.
SMILES,JMJD2A Tudor inh,Sfp inh,L3MBTL1 block,HP1b chromo inh,G9a inh,BAZ2B inh
CCOC(=O)c1noc2ncnc(N3CCC(C)CC3)c12,-8.0%,x,x,47.7%,3.8%[59 µM],3.4%
Cc1cc(C)n2nc(SCc3cccc(S(=O)(=O)N(C)C)c3)nc2n1,0.3%,3.6%,x,37.7%,44.7µM*,-12.7%
Cc1ccc(-n2c(-c3cnccn3)n[nH]c2=S)cc1,8.91µM*,56.2µM*,4.5%,35.9%,7.94µM*,79.4µM*
c1ccc(N2CCN(Cc3nnc(-c4ccc5c(c4)OCO5)o3)CC2)cc1,5.1%,x,x,27.5%,-0.6%[59 µM],-21.1%
O=C(N/N=C/c1ccc(OCc2ccccc2)cc1)c1ccncc1,-9.5%,13.6%,-8.9%,72.2%,-17.3%,-18.2%
Cc1ccc(NCCc2ccc(C)nc2)cc1,-34.2%,10.7%,x,-7.8%,50.1µM*,-19.1%
COc1cccc(-n2nnc3c(=O)n(Cc4ccc(Br)cc4)cnc32)c1,-23.4%,35.5µM*,1.8%,16.7%,15.0%[59 µM],4.0%
Nc1nc(COC(=O)c2ccc3c(c2)OCCO3)nc(Nc2ccccc2)n1,-24.8%,x,-3.9%,7.6%,18.6%[2.33 µM],u
COc1cc(C2C3CN(C)CC=C3C(C#N)=C(N)C2(C#N)C#N)ccc1OC(C)C (stereo unspecified),-14.5%[57.1 µM],10.1%,-2.0%,42.5%,u,-4.8%
O=C1S/C(=C\c2ccc(N3CCOCC3)o2)C(=O)N1Cc1ccc(F)cc1,u,2µM*,-3.1%,-7.6%,u,-30.8%
Cc1ccccc1CN1CCN(C(=O)c2cccc3ccccc23)CC1,25.1µM*,-27.9%,-0.9%,u,20µM*,56.2µM*
Cc1cc(C)n2nc(C(=O)N3CCOCC3)nc2n1,-4.7%[57.1 µM],5.3%,6.7%,22.1%,-30.5%[59 µM],-7.7%
O=C(Cn1nnc(-c2ccc(Cl)cc2)n1)NCc1ccco1,-31.7%,-9.1%,-4.9%[11.4 µM],22.3%,u,50.1µM*
Cn1cccc1Cc1nnc(SCC(=O)NCc2ccccc2)n1-c1ccc(F)cc1,-33.8%,-7.2%,x,16.9%,50.1µM*,u
COc1ccc(Nc2ccc(Nc3ccc(OC)cc3)nn2)cc1,-27.5%,18.6%,-1.7%,28.9%,-0.5%,9.5%
COc1ccccc1C(CCNCc1ccccc1)c1ccc(OC(C)C)cc1 (stereo unspecified),-22.8%,-13.8%,x,12.2%,-1.7%[2.33 µM],-8.3%
COc1cc(C(=O)c2ccccc2)c(OC)cc1C(=O)Nc1ccc(O)cc1,u,-4.8%,-25.3%,3.7%,-14.7%,-38.9%
O=C1N=C(N2CCN(c3ccccc3)CC2)S/C1=C\c1cn[nH]c1-c1ccccc1,-23.4%,0.2%,-3.8%,1.4%,-13.7%[59 µM],-2.8%
O=Cc1ccc(C(=O)OCC(=O)NCc2ccco2)cc1,-11.6%,x,0.6%,7.9%,x,x
Fc1ccc(-c2nn3c(C4COc5ccccc5O4)nnc3s2)cc1 (stereo unspecified),u,39.8µM*,-4.1%,u,3.16µM*,0.1%
O=CN/C=C/c1cc(F)cc(F)c1F,x,32.5%,x,x,x,x
CC(C)c1ccc(Nc2c(-c3ccccc3O)nc3cnccn23)cc1,u,x,x,2.9%,u,u
Cc1cn(C2OC(COC(=O)c3ccccc3)C(O)C2Cl)c(=O)[nH]c1=O (stereo unspecified),-4.9%,11.3%,5.2%,52.6%,50.1µM*,-12.7%
CCCSc1nnc(CNC(=O)C23CC4CC(CC(C4)C2)C3)n1Cc1ccccc1,-13.7%,-10.5%,-3.8%,38.8%,u,12.0%
O=c1c2cc(Cl)ccc2nc(-c2ccccc2)n1O,u,10.6%,22.5%,-1.0%,-29.2%,79.4µM*
SMILES,JMJD2A Tudor inh,Sfp inh,L3MBTL1 block,HP1b chromo inh,G9a inh,BAZ2B inh
COc1ccc(C(=O)Nc2nnc(S(=O)(=O)N(C)c3ccc(C)cc3)s2)cc1,-2.0%,x,x,49.0%,-8.5%[59 µM],u
COCCNC(=O)CNC(c1ccccc1)c1ccccc1,x,44.7µM*,x,x,44.7µM*,56.2µM*
COc1ccc(CCNC(=O)CC2Nc3ccccc3NC2=O)cc1 (stereo unspecified),-13.0%[57.1 µM],-12.9%,-16.5%,38.3%,-7.1%[59 µM],u
CCOc1ccc(N2CCCn3c2nc2c3c(=O)n(CCc3ccccc3)c(=O)n2C)cc1,x,14.1%,2.7%,x,3.16µM*,-16.8%
CCOC(=O)c1c(NS(C)(=O)=O)sc2c1CCC(C)C2 (stereo unspecified),-35.5%,-14.1%,-5.6%,4.1%,56.2µM*,u
Cc1cccc(C)c1NC(=O)c1cccnc1,-1.4%,6.9%,-1.2%[2.29 µM],10.4%,-1.1%[0.501 µM],-2.0%
O=C(O)c1cccc2cccnc12,-2.7%[11.4 µM],u,x,-11.8%,2.4%[59 µM],u
COc1ccc(Nc2nc(OC)nc(OC)n2)cc1,-10.0%,-3.3%,3.0%,29.3%,25.3%,0.4%
CCN(CC)c1ccc(/C=C2/C(=O)c3ccc(C(=O)O)cc3C2=O)cc1,u,u,25.1µM*,35.5µM*,12.6µM*,25.1µM*
Cc1ccc(N(C)S(=O)(=O)c2cccc(C(=O)Nc3ccc(N4CCOCC4)cc3)c2)cc1,u,x,-28.8%,6.9%,u,u
O=[N+]([O-])c1cc(S(=O)(=O)C(F)(F)F)ccc1Sc1nc2ccccc2[nH]1,u,18.4%,x,-23.1%,u,u
COc1ccc(C(=O)c2nc3c(n2O)CCCC3)cc1OC,50.1µM*,-22.8%,x,1.2%,u,-27.3%
Cc1ccc(CC2CC(=O)N(CCc3ccccc3)C2=O)cc1 (stereo unspecified),16.1%,12.0%,13.6%,65.2%,51.9%,14.1%
Cc1occc1C(=O)NNC(=O)Nc1ccc(Cl)c(Cl)c1,50.1µM*,-28.0%,-1.0%,-7.7%,0.3%[59 µM],-3.5%
CC(OCC(O)CNCC1COc2ccccc2O1)c1ccc(Cl)cc1 (stereo unspecified),2.24µM*,-14.1%,22.3%,u,10µM*,79.4µM*
O=C(CN1C(=O)N/C(=C\c2ccccc2OCc2ccc(C(=O)O)cc2)C1=O)Nc1ccc(F)cc1,-32.9%,1.7%,x,u,24.2%,70.8µM*

# Bioassay records as filed in PubChem.
